The values that follow come from ChEMBL document CHEMBL1157539, “Thousands of chemical starting points for antimalarial lead identification” (Nature, 2010).

Type in all cases: functional
The test system of test [1] is Plasmodium falciparum. The test can be described thus: GSK_TCMDC: Inhibition of Plasmodium falciparum 3D7 in whole red blood cells, using parasite LDH activity as an index of growth. Test compounds present at 2uM.
For test [2], the system named is Plasmodium falciparum. In words: GSK_TCMDC: Inhibition of Plasmodium falciparum Dd2 in whole red blood cells, using parasite LDH activity as an index of growth. Test compounds present at 2uM.
In a further test the test system is HepG2. In words: GSK_TCMDC: Percent inhibition of human HepG2 cell line. Test compounds present at 10uM.

`CCOC(=O)c1c(C)noc1Nc1cccc(C)c1C`: the Inhibition (usually the relative decrease from the control value, in per cent) with Plasmodium falciparum [1] is on record as 98%; in the test on Plasmodium falciparum [2], 0%; with HepG2 it was 8%.
As to `Cc1ccc(CNC(=O)[C@H](CCCN)Nc2cc(C)nc(NCC3CCCCC3)n2)cc1.O=C(O)C(F)(F)F`, the Inhibition with Plasmodium falciparum [1] was determined as 90%; in the test on Plasmodium falciparum [2] it was 0%; with HepG2, 1%.
As for `Nc1ncnc2nc(-c3ccc(F)cc3)cc(-c3ccc(NC(=O)c4ccccc4)cc3)c12`, the Inhibition amounted to 100% in the test on Plasmodium falciparum [1], 97% in the test with Plasmodium falciparum [2] and 0% in the test on HepG2.
On to `Cc1c(N=O)cc(C(C)(C)C)c(O)c1C(=O)Nc1ccc([N+](=O)[O-])cc1Cl`, for which the Inhibition in the test with Plasmodium falciparum [1] worked out at 100%; in the test on Plasmodium falciparum [2] it was 98%; in the test on HepG2 it was 72%.
In the same order, the values of `CN1CCN(c2ccnc3cc4ccccc4cc23)CC1` are 93%, 49% and 11%.
The corresponding values for `O=C(/C=C/c1ccc(Cl)c(Cl)c1)NCCCCCCN1CCN(C(=O)Nc2ccc(C(F)(F)F)cc2)CC1` are 100%, 44% and 42%.
In the same order, the values of `Cc1nc(C)c(CC(=O)Nc2ccc(-c3cccc(-c4nc5cc(C(F)(F)F)ccc5[nH]4)c3)cc2)s1` are 86%, 4% and 67%.
On to `Cc1ccn2cc(-c3ccc(NC(=O)c4ccc(Br)o4)cc3)nc2c1`, for which the figures for the Inhibition with Plasmodium falciparum [1], with Plasmodium falciparum [2] and with HepG2 were 98%, 41% and 100%, respectively.
The corresponding values for `Cc1nnsc1C(=O)Nc1cccc(-c2cccc(-c3nc4cccc(C)c4[nH]3)c2)c1` are 99%, 80% and 22%.
In the same order, the values of `COc1ccccc1N1CCN(c2cccc(F)c2C#N)CC1` are 85%, 59% and 0%.
For the compound `Cc1ccc(Cn2cnc3cc(C(=O)Nc4ccc(-c5ccc(CN(C)C)cc5)cc4)ccc3c2=O)o1`, the Inhibition is given as 82% with Plasmodium falciparum [1], 12% in the test with Plasmodium falciparum [2] and 43% in the test on HepG2.
Take `Cc1cccc(-n2c(=O)c3c4c(sc3n3c(SCCC(C)C)nnc23)CCCC4)c1`: the Inhibition with Plasmodium falciparum [1] is 90%; in the test with Plasmodium falciparum [2], 8%; in the test with HepG2, 0%.
In the case of `CCOc1ccc2nc(C)cc(N/N=C/c3cccc([N+](=O)[O-])c3)c2c1`, the Inhibition came to 100% in the test on Plasmodium falciparum [1], 93% in the test with Plasmodium falciparum [2] and 7% in the test with HepG2.
With `Cc1cc(O)c(-c2cccc(Oc3ccc(Cl)cc3)c2)c(C)n1`, the Inhibition in the test with Plasmodium falciparum [1] is listed as 96%; in the test with Plasmodium falciparum [2] it was 95%; in the test on HepG2 it was 0%.
The corresponding values for `O=C(/C=C/c1ccc(Cl)c(Cl)c1)NCCCCCN1CCC(C(=O)Nc2ccc(Cl)c(Cl)c2)CC1` are 98%, 0% and 73%.
The corresponding values for `COc1cc(OC)cc(-c2nn(-c3ccc([N+](=O)[O-])cc3C#N)c(=S)n2CC2CCCO2)c1` (configuration not stated) are 98%, 75% and 9%.
In the same order, the values of `CC(C)CCN(Cc1cncn1Cc1ccccc1F)C(=O)c1cncc(-c2ccccc2)c1` are 96%, 3% and 1%.
As for `CN(CCCCNC(=O)c1cc2ccccc2[nH]1)C1CC2(CCN(C(=O)OC(C)(C)C)CC2)c2ccccc21` (configuration not stated), the values for the Inhibition in the test with Plasmodium falciparum [1], in the test with Plasmodium falciparum [2] and with HepG2 were 86%, 75% and 12%, respectively.
Regarding `Brc1ccccc1CNc1ccnc(NCCn2ccnc2)n1`, the Inhibition in the test on Plasmodium falciparum [1] came out at 99%; in the test with Plasmodium falciparum [2] it was 33%; in the test on HepG2 it was 72%.
The corresponding values for `Cc1ccc(Cn2cnc(N3CC(C)NC(C)C3)cc2=O)cc1NC(=O)Nc1ccc(-c2ccccc2)cc1.O=C(O)C(F)(F)F` (configuration not stated) are 96%, 15% and 18%.
The corresponding values for `COc1cc2c(C3CCN(CC4CCC(NC(=O)/C=C/c5ccc(Cl)c(Cl)c5)CC4)CC3)c[nH]c2cn1` (configuration not stated) are 100%, 100% and 44%.
In the same order, the values of `O=C(O)C(F)(F)F.c1cc(CNCCN2CCNCC2)cc(-c2ccc(-c3nc4ccccc4[nH]3)cc2)c1` are 98%, 11% and 3%.
`Cl.O=C(Nc1ccc(Cl)c(Cl)c1)N1CCc2cc3nccc(N4CCN5CCC[C@H]5C4)c3cc21`: the Inhibition is given as 100% with Plasmodium falciparum [1], 75% in the test with Plasmodium falciparum [2] and 2% in the test with HepG2.
The corresponding values for `COc1cccc(CNC(=O)c2cccc(-c3cccc(CN4CCC(N5CCCC5)CC4)c3)n2)c1.O=C(O)C(F)(F)F` are 100%, 76% and 22%.
The corresponding values for `CC(=NNC(S)=Nc1ccccc1Cl)c1ccccn1` are 100%, 99% and 69%.
In the same order, the values of `O=C(Nc1ccc(-c2ccccc2)cc1)Nc1cccc(Cn2cnc(N3CCCNCC3)cc2=O)c1.O=C(O)C(F)(F)F` are 88%, 13% and 8%.
Take `Cc1nc(-c2nc(N3CCOCC3)ncc2-c2ccsc2)sc1C`: the Inhibition was determined as 89% with Plasmodium falciparum [1], 75% with Plasmodium falciparum [2] and 5% with HepG2.
In the same order, the values of `O=C(c1ccc([N+](=O)[O-])o1)N1CCC(Cc2ccc(C(F)(F)F)cc2)CC1` are 100%, 99% and 38%.
The corresponding values for `CCC(C)OC(=O)C1=C(C)NC2=C(C(=O)CC(c3ccc(OC)c(OC)c3)C2)C1c1ccc(C)o1` (configuration not stated) are 93%, 82% and 6%.
